Laboratory results published in PubChem BioAssay (NCATS).
Inconclusive results are not listed. Activity calls are given as the source filed them. The call rests on the fitted dose curve; in most records, active means well fitted inhibition curve with a large enough effect; inconclusive means small, poorly fitted or top-dose-only effect; inactive means flat fitted curve, though single readings scatter.

Target: Calcium and integrin-binding protein 1 (Homo sapiens) (UniProt Q99828)
Test: Primary qHTS for Identification of Calcium Integrin Binding Protein 1 (CIB1) Competitor (AID 1508620);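 further: GST tagged CIB1 binding a fluorescein labelled alphaIIb integrin peptide tracer; top concentration of the series differs between compounds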
Conditions: CIB1-GST / FITC-alphaIIb peptide fluorescence polarization; series mostly up to 114 µM; activity change, negative = inhibition: at the top concentration
Summary of the method: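 Fluorescence polarization competition: CIB1-GST (1 uM final) preincubated with compound 15 min at room temperature, then FITC-labeled alphaIIb peptide (100 nM final) added for another 15 min. Polarization read at Ex 480/Em 540.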
On the % scale 0 is the no-effect control and ±100 the full control effect.

Chain of Calcium and integrin-binding protein 1 (Homo sapiens) (Q99828 whole entry, looked up): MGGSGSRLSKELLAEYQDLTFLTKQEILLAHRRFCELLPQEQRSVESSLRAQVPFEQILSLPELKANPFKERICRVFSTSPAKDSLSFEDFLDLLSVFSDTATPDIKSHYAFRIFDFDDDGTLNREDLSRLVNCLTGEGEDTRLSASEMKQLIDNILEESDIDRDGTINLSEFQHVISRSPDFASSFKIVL

Structure (SMILES)	activity change, negative = inhibition	Potency
COc1cccc(OC)c1C1=Nn2c(nnc2-c2ccccc2O)SC1	-3.31% (inactive)	
CN(Cc1cccs1)c1ncnc2ccc(-c3ccc4cn(C)nc4c3)cc12	-5.26% (inactive)	
Clc1ccccc1-c1ccc2ncnc(NCc3ccc4c(c3)OCO4)c2c1	2.27% (inactive)	
CC1=C(C(=O)Nc2nnc(-c3ccccc3)s2)C(c2nn(C)cc2Cl)N=C(Nc2nc3ccccc3o2)N1 (stereo not given)	0.983% (inactive)	
C[C@@H](NC(c1ccc(F)cc1)c1ccc2cccnc2c1O)c1ccccc1 (stereo not given in full)		inactive
Cc1cc(C=CC#N)cc(C)c1Nc1nc(Nc2ccc3scnc3c2)c2[nH]cnc2n1	-8.96% (inactive)	
COc1ccc(C2=Nn3c(nnc3-c3ccc(OC)cc3OC)SC2)cc1	-1.79% (inactive)	
Cc1ccc(NC(=O)c2cnn3c(C)cc(C)nc23)c(C)c1	2.89% (inactive)	
Cc1cc(NS(=O)(=O)c2ccc(NC(=O)Cc3ccccc3)cc2)no1	-8.06% (inactive)	
CCOC(=O)c1cccc(NS(=O)(=O)c2ccc(NC(=O)Cc3ccc(Cl)c(Cl)c3)cc2)c1	0.405% (inactive)	
CC(=O)Nn1c(C)nc2sc3c(c2c1=O)CCNC3	-3.83% (inactive)	
Cc1ccc(NC(=O)CN2C(=O)N/C(=C\c3cccn3-c3ccc(C(=O)NS(C)(=O)=O)cc3)C2=O)cc1	-10.8% (inactive)	
COc1ccc(C2Nc3ccccc3C(=O)N2CC(C)(C)C)cc1COc1ccc(NC(C)=O)cc1 (stereo not given)	5.56% (inactive)	
COc1cccc(-c2nnc3n2N=C(c2ccc(OC)cc2OC)CS3)c1	-1.16% (inactive)	
CCOc1cc2c(cc1OCC)CN(C(=O)c1cc3sccc3n1Cc1ccccc1)CC2	4.43% (inactive)	
CCNC(=O)C1CCN(C(=O)C(C)(C)NC(=O)Nc2ccccc2Cl)CC1	-2.15% (inactive)	
COCc1nn2c(=O)cc(N3CCNCC3)nc2s1	-0.148% (inactive)	
COc1ccc(C2Nc3ccccc3C(=O)N2Cc2ccc(C(F)(F)F)o2)cc1COc1c(C)cccc1C (stereo not given)	1.26% (inactive)	
O=C1OC(c2ccccc2)(c2ccccc2)N2CCN(C(=O)NCc3ccc(F)cc3)CC12 (stereo not given)	4.41% (inactive)	
Cc1cc2c(s1)c1cnn(Cc3ccc(C(C)C)cc3)c(=O)c1n2C	1.25% (inactive)	

Structure (SMILES)	activity change, negative = inhibition	Potency
O=C(Nc1nnc(-c2ccncc2)s1)Nc1cccc2ccccc12	6.38% (inactive)	
O=C(CSc1nnc(-c2cccc(S(=O)(=O)N3CCCC3)c2)n1-c1ccccc1)Nc1ccc(F)cc1	-0.658% (inactive)	
O=C(Nc1ccc(Cl)c([N+](=O)[O-])c1)Nc1nnc(C2CCCCC2)s1	-0.73% (inactive)	
Cc1ccc(OCCn2c(CCNC(=O)C3CCNCC3)nc3ccccc32)cc1	4.73% (inactive)	
O=C(Nc1ccccc1)Nc1nnc(-c2ccncc2)s1	6.04% (inactive)	
Cc1ccc(OCCn2c(CCNC(=O)CCc3ccc(N)cc3)nc3ccccc32)cc1	2.44% (inactive)	
O=C(OCC#CCSc1nnc(-c2cccc3ccccc23)o1)c1ccc(Cl)cc1	0.96% (inactive)	
Cc1csc(CNc2ncnc3ccc(-c4ccc5c(ccn5C)c4)cc23)c1	4.28% (inactive)	
COc1cc(O)c(C(CC(=O)N2CC(C)CC(C)C2)c2ccc(O)cc2)c(OC)c1 (stereo not given)	4.16% [at 228 µM] (inactive)	
O=[S+]([O-])(c1ccc2c(c1)OCCO2)N1CCN([S+](=O)([O-])c2c(O)cc(F)cc2F)CC1	0.118% (inactive)	
Cc1cc2c(s1)c1cnn(Cc3cc(F)cc(F)c3F)c(=O)c1n2C	2.6% (inactive)	
O=C(Nc1cccc2c1cnn2-c1ccc(F)cc1)c1ccccn1	4.34% (inactive)	
COc1ccccc1-c1nnc2n1N=C(c1ccc(OC(F)F)c(OCC3CC3)c1)CS2	1.36% (inactive)	
COc1ccc2c(c1)Oc1ncn(CCN3CCOCC3)c(=N)c1C2c1ccc(OC)c(OC)c1 (stereo not given)	-1.45% (inactive)	
Cc1ccc(OCCn2c(CCNC(=O)c3ccc4cc[nH]c4c3)nc3ccccc32)cc1	4.86% (inactive)	
O=C1c2ccccc2C(=O)N1c1cnc2ccccc2c1	3.71% (inactive)	
Cc1nnc(-c2ccccc2C(C)C)nc1NCc1ccc(-c2cccnc2)cc1	-4.41% (inactive)	
Cc1cc2c(s1)c1cnn(Cc3cccc(F)c3)c(=O)c1n2C	8.73% (inactive)	
O=S(=O)(Nc1nc(-c2ccccc2C(F)(F)F)nc2ccccc12)c1ccc(-c2ccnc(C(F)(F)F)c2)cc1	-13.7% (inactive)	
CN(C)c1cccc(-c2csc(N3CCC(C(N)=O)CC3)n2)c1	-15.9% (inactive)	
